Bioassay records (PubChem)
An excerpt weighted towards active compounds, which were near 7.6% of everything screened.
BRCA1 expr act = activators of BRCA1 expression; MCF7-BRCA1-FFLuc reporter, luminescence, 48 h; response scale: scaled: vehicle 0%, 10 µM genistein 100%; Potency, µM (highest dose often 46.1 µM), for the others: at the highest dose activation, usual class: activators; hit rate 1.1% among 380,000; AID 624202; also: potency is read from the fitted curve at half-maximal effect; nearly all actives have a fitted effect of over 80% in size
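MCF7-BRCA1-FFLuc, 2000 cells/well; 2 h attach, 37 °C/5% CO2; compound 48 h; luciferase substrate 15 min; luminescence end-point. Norm. to genistein 10 microM max activation and DMSO; concentration-response curves fitted.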
p53 reactivation = mutant p53 re-activation in reporter cells | H1299 p53-A138V BP100-luciferase reporter, luminescence, 24 h | Potency, µM (top dose mostly 92.2 µM), without a hit: at the highest dose activity change, positive = activation, actives largely listed as activators | hit rate 0.063% among 320,000 | AID 504706; also: potency is read from the fitted curve at half-maximal effect; % of control where 0% means no effect; nearly all actives have a fitted effect of over 45% in size
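p53-null H1299 cells stably carrying temperature-sensitive p53-A138V and a BP100-luciferase reporter were pinned with compounds (4-point, 1:5 series) and held 24 hrs at 37 deg C. Luminescence was read 10 min after detection reagent.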
VP16 counter = counter-screen for ROR gamma inhibitors: Gal4-VP16 reporter. Potency, µM (series often up to 53.6 µM), for inactives: at the highest dose activity, negative = inhibition, hits mostly inhibitors. Drosophila S2 Gal4-VP16 UAS-luciferase, luminescence, 20 h. hit rate 3.5% among 310,000;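 also: Gal4-VP16 expression switched on by copper sulfate through the metallothionein promoter; potency is read from the fitted curve at half-maximal effect; % is scaled to controls: 0 for no effect and ±100 for the full control effect; nearly all actives have a fitted effect of over 50% in size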
RORg inh = inhibitors of mouse ROR gamma transcriptional activity; Drosophila S2 Gal4-RORgamma UAS-luciferase reporter, 20 h; Potency, µM (top dose mostly 53.6 µM), for inactives: at the top dose activity change, negative = inhibition, hits mostly inhibitors; hit rate 5.4% among 310,000; also: potency is read from the fitted curve at half-maximal effect; % is scaled to controls: 0 for no effect and ±100 for the full control effect; nearly all actives have a fitted effect of over 60% in size
Target sequence (P51450 whole entry, looked up, the tested form may be a part): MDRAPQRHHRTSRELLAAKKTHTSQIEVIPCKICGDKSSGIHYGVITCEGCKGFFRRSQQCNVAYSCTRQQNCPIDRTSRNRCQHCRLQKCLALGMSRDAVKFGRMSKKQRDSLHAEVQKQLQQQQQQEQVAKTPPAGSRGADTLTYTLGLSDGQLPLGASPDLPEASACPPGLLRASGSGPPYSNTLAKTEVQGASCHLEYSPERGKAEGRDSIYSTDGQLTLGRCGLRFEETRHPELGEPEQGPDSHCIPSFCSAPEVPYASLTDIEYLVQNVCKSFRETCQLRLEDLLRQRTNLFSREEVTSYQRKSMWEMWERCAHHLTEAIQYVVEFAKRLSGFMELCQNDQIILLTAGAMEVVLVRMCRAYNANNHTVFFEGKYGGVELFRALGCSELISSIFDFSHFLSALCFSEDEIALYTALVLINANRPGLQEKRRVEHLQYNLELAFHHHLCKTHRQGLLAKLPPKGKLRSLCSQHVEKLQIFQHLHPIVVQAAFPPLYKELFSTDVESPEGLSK
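Stable Schneider cell line, Gal4 DNA-binding domain fused to ROR gamma, UAS-luciferase. Cmpd 1 hr RT → CuSO4 700 uM final → 20 hr RT → luciferase reagent 10 min → luminescence.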
ELG1 repair inh = inhibitors of ELG1-dependent DNA repair in HEK293T cells; HEK293T ELG1-luciferase reporter, luminescence, 16 h; DNA damage induced by 5-fluorouridine; Potency, µM (highest dose often 46.1 µM), for the others: at the highest dose activity change, negative = inhibition, usual class: inhibitors; hit rate 2.3% among 330,000; also: potency is read from the fitted curve at half-maximal effect; % is scaled to controls: 0 for no effect and ±100 for the full control effect; nearly all actives have a fitted effect of over 55% in size
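Cells (2,000 per well) received 5-fluorouridine plus test compound or DMSO and were incubated 16 hr at 37 °C, 5% CO2. Luciferase activity was read by luminescence 30 min after ONE-Glo addition; signal suppression marked inhibition of damage-induced ELG1 function.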
Giardia kill = Giardia lamblia killing; Giardia lamblia trophozoite viability; hit rate 0.15% among 340,000; activity change, % at 7.66 µM, hits read low; in the data active = activity change below about -80%; inconclusive = between about -30% and that limit;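 also: parasites exposed to compound for two days anaerobically before the ATP read; % is scaled to controls: 0 for no effect and ±100 for the full control effect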
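Anaerobic 48 hrs incubation at 37 deg C of 100 trophozoites/well with test compounds; ATPLite 1-Step luminescence, 15-30 min RT, reports cellular ATP as viability.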
* hit, by the source's call; ? = inconclusive; . = no result shown; [ ] = remark or other dose. Unless noted, calls follow the shape of the dose curve; as a rule, active = well fitted curve in the direction sought with a large enough effect; inconclusive = small, poorly fitted or top-dose-only effect, or another doubt; inactive = no such curve, though single readings can be large; an effect the other way counts as inactive or inconclusive.

SMILES | BRCA1 expr act | p53 reactivation | VP16 counter | RORg inh | ELG1 repair inh | Giardia kill
O=C(CCS(=O)(=O)Cc1ccccc1)Nc1ncc([N+](=O)[O-])s1 | 8.9µM* | 7% | ? | 7.9µM* | 0% | ?
N#Cc1ccc(NC(=O)Nc2ccc(Oc3ccc(NC(=O)Nc4ccc(C#N)cc4)cc3)cc2)cc1 | -86% | -2% | 13µM* | ? | ? | 13
COc1ccc(S(=O)(=O)N(CC(=O)N2CCOCC2)c2ccc(F)cc2)cc1OC | -13% | -4% | 3% | -15% | 10% | -8
C=C1NN(CC#N)C(=O)N1c1ccc(OCc2ccccc2)cc1 | 10µM* | . | . | . | . | .
Cc1ccccc1C(=O)c1c[nH]c(C(=O)N2CCN(c3ccccc3F)CC2)c1 | -65% | -2% | -15% | 35% | 23µM* | -24
C=C1C(=O)O[C@H]2[C@H]1[C@@H](O)CC(=C)[C@@H]1CC(=O)[C@@H](C)[C@H]21 | -46% | -19% | ? | 13µM* | -14% | -8
CC[C@]12c3[nH]c4ccccc4c3CCN1C(=O)C(CC(=O)NCCN1CCOCC1)C[C@@H]2C(=O)N1CCN(C(=O)c2ccco2)CC1 (stereo partly drawn) | 12% | 3% | . | . | 17% | -8
COc1ccc(-c2cc3ncc(-c4ccccc4)c(N)n3n2)cc1 | 97% | 4% | 7.9µM* | ? | ? | ?
CC/C(Cc1ccccc1)=N/NC(=O)c1cccc(Br)c1 | -6% | 4% | -5% | -31% | 7% | 11
Cc1ccc2nc(NC(=O)c3ccc(-c4nc5ccccc5s4)s3)sc2c1 | 4% | ? | 6% | 7.9µM* | ? | -8
Cc1ccc(-c2csc(NC(=O)c3ccco3)n2)cc1C | ? | 5% | -7% | 32% | ? | 4
CCN(CC)c1ccc(/C=N/NC(=O)Cc2cccs2)c(O)c1 | -75% | ? | 0.56µM* | 0.18µM* | 19% | 29
Cc1cc(=O)oc2cc(OCc3ccc(C(=O)OCC(=O)Nc4ccc(N(C)C)cc4)cc3)ccc12 | 21% | 5% | -8%[10 µM] | 13% | 29% | 3
Cc1c(C(=O)Nc2cc(S(=O)(=O)N3CCOCC3)ccc2N2CCOCC2)oc2ccccc12 | -12% | 1% | -2% | 13% | 16µM* | -2
Cc1cc(C)n(S(=O)(=O)c2ccccc2)n1 | 1% | 4% | -3% | 1% | 13% | 8
Cc1ccc(-c2nnc3ccc(SCC(=O)N4CCc5ccccc54)nn23)cc1 | 14% | 2% | 7% | 3% | 1% | -1
O=C(NC(=S)Nc1ccc(S(=O)(=O)N2CCCCCC2)cc1)c1cccs1 | -7% | -4% | 6.3µM* | 2.8µM* | 13% | -1
CCNC(=S)N/N=C(\C)c1cc2ccccc2o1 | 27% | 27% | 7.9µM* | 3.5µM* | ? | 10
Cc1ccc(C)c(S(=O)(=O)Nc2ccccc2C(=O)Nc2ccc(S(=O)(=O)Nc3ncccn3)cc2)c1 | -2% | 8% | -6% | 2% | 11% | 4
Cc1ccc(S(=O)(=O)/N=C(\N)Nc2nc(C)c3ccccc3n2)cc1 | -8% | -8% | -15% | 23% | -4% | -16
S=C(NCc1cccnc1)Nc1ccc(Oc2ccc(Cl)cc2)cc1 | -61% | -3% | ? | -1% | 10µM* | 11
COc1ccc(-c2cc(C(F)F)n3ncc(C(=O)N4CCN(C(=O)c5ccco5)CC4)c3n2)cc1 | -15% | -7% | -8% | 36% | 3.3µM* | 11
CCCCC(=O)N1CCN(c2nc3ccc(OCC)cc3s2)CC1 | -2% | 3% | -9% | 3% | 1% | 1
S=c1[nH]nc([C@@H]2C[C@H]2c2ccccc2)n1-c1ccccc1Cl | -13% | 1% | 10µM* | 1.4µM* | -4% | 28
Cc1sc2ncnc(NCC(O)c3ccc([N+](=O)[O-])cc3)c2c1C (stereo not drawn) | -70% | -3% | 5µM* | ? | ? | 4
O=C(NCc1ccccc1Cl)C1CCN(S(=O)(=O)N2CCCCCC2)CC1 | -28% | -9% | -5% | ? | 18µM* | -13
